Compounds without any hit were thinned out: in the full panel of roughly 79,000, 15% have a hit. Values without a mark were called inactive. Rule as the data show it: active = growth inhibition above about 70%; inactive = the rest.
Assay: NCI Yeast Anticancer Drug Screen. Data for the bub3 strain (AID 167)
Conditions: S. cerevisiae bub3 mutant strain, at 50.0 µM, stronger effect = higher value
Method in brief: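 Growth of a checkpoint-deficient yeast mutant is measured after compound exposure. Values represent inhibition relative to vehicle.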

SMILES | growth inhibition [%]
CC1CCC2(CC1)CC(=O)N(N1CCCCC1)C2=O (stereo not drawn) | 3.3
NC(=S)N/N=C/c1ccc(Cl)cc1Cl | 45.2
O=C(O)c1ccc(C(=O)O)nc1 | 4.8
CC(=O)/C=C/C=C\C=C/N=C(c1ccccc1)c1ccccc1 | 26.1
Cc1ccc(S(=O)(=O)OC(F)(F)C(F)(F)F)cc1 | -4.05
Cc1ccc(NC(=O)CC/C(CC(=O)C(C)(C)C)=N/NC(=O)C(N)=O)cc1C | 8.55
CN(C)c1ccc(N=Nc2cccc3ncccc23)cc1 | 65.5
COC(=O)c1ccc(SCCC(C)=O)cc1 | 25.9
CCSC(SCC)C(O)C(O)C(O)C(C)O (stereo not drawn) | -5.05
CC(=O)c1cccc(NC(=O)N(C)C2CCCCC2)c1 | -7.45
CCOC(=O)CC(=O)C(=O)NNC1=NCCCN1 | 2.3
COc1cc([C@@H]2OC(=O)C3C2C(=O)O[C@H]3c2ccc(O)c(OC)c2)ccc1O (stereo partly drawn) | 0.55
Cc1csc(C)[n+]1CC(=O)c1ccccc1 | -6.1
COC1/C=C/OC2(C)Oc3c(C)c(O)c4c(O)c(c5c(nc(-c6ccco6)n5-c5ccccc5)c4c3C2=O)NC(=O)/C(C)=C\C=C\C(C)C(O)C(C)C(O)C(C)C(OC(C)=O)C1C (stereo not drawn) | -18.8
COc1cc(C=O)ccc1OC(=O)Nc1cc(Cl)ccc1C | 13.2
CCOC([O-])=N/C(=N/[n+]1ccc(C)cc1)c1ccccc1 | -15.1
Cc1ccc(S(=O)(=O)N/N=C(\c2nc3ccc([N+](=O)[O-])cc3[nH]c2=O)C(O)c2ccccc2Cl)cc1 (stereo not drawn) | 10.3
O=[N+]([O-])C1(CO)COC2(OC1)c1ccccc1-c1ccccc12 | -26.8
O=C1c2ccccc2-c2nc(/C=C/c3ccccc3)cc3c2c1nc1ccccc13 | -9.5
Clc1nc(-c2ccccc2)nc2ccccc12 | -19.8
CCOc1cc(C)c2cccc(C)c2n1 | 2
Cc1ncc([N+](=O)[O-])n1CCNC(=O)CCCn1cnc([N+](=O)[O-])n1 | -27.9
Cc1cc(OC(=O)c2ccccc2)cc(C)c1OC(=O)c1ccccc1 | 7.15

Assay: NCI Yeast Anticancer Drug Screen. Data for the mlh1 rad18 strain (AID 175)
Conditions: S. cerevisiae mlh1 rad18 strain growth inhibition; at 50.0 µM; stronger effect = higher value
Method in brief: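 Steps: expose repair-defective yeast to compound; measure growth; express inhibition against vehicle-treated controls.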

SMILES | growth inhibition [%]
Cc1ccc(S(=O)(=O)/N=C2\CCN(S(=O)(=O)c3ccccc3)N2S(=O)(=O)c2ccc(C)cc2)cc1 | 46.5
C=C1C(OC(C)=O)CC(OC(C)=O)C2(C)C(OC(C)=O)C(OC(C)=O)C3=C(C)C(OC(=O)/C=C/c4ccccc4)CC(C(OC(C)=O)C12)C3(C)C (stereo not drawn) | 15.6
CCN(CC)c1nc(Cl)nc(C(N)=O)c1N | -10.4
CO/N=C(\C(=O)N(C)n1cnnc1)c1csc(NC(c2ccccc2)(c2ccccc2)c2ccccc2)n1 | 28
CC(=O)NNC(=S)N/C=C(\C#N)C(=O)c1ccc2ccccc2c1 | -53
CCCCCCCCC(=O)c1ccc(N=Nc2ccc(OCC)cc2)cc1 | -14.8
CCC(CCCN)Nc1cc(OC)cc2c(C)ccnc12 (stereo not drawn) | -21.2
COc1ccc2cc(NC(=O)N/N=C\c3ccc(Cl)cc3)ccc2c1 | 30.4
CSc1ccc(NC(=O)Nc2cc(C)c(C)cc2C)cc1 | 2.85
CC1(C)C2CCC(=O)C1CC2 (stereo not drawn) | -43.5
C=C(Br)CN=CN(C)C | 23.1
CC12CCC(CC1)C2(C)C | -1.6
O=C(OC1CCCC1OC(=O)c1ccccc1)c1ccccc1 (stereo not drawn) | 22.4
ClCCCc1ccccc1C1=NCCc2ccccc21 | 9.9
Cc1cc(Cl)cc(C(=O)O)c1O | -8
CC(=O)n1cc2cc([N+](=O)[O-])ccc2n1 | -17.1
COc1ccc2ccc3c(c2c1)C(=O)C(CC(N)=O)C3 (stereo not drawn) | 15
CC1CCC2(CC1)CC(=O)N(N1CCCCC1)C2=O (stereo not drawn) | 23.9
NC(=S)N/N=C/c1ccc(Cl)cc1Cl | 38.7
O=C(O)c1ccc(C(=O)O)nc1 | -1.35

SMILES | growth inhibition [%]
CC(=O)/C=C/C=C\C=C/N=C(c1ccccc1)c1ccccc1 | -3.85
Cc1ccc(S(=O)(=O)OC(F)(F)C(F)(F)F)cc1 | 5.5
Cc1ccc(NC(=O)CC/C(CC(=O)C(C)(C)C)=N/NC(=O)C(N)=O)cc1C | 5.1
CN(C)c1ccc(N=Nc2cccc3ncccc23)cc1 | 66
COC(=O)c1ccc(SCCC(C)=O)cc1 | 0.7
CCSC(SCC)C(O)C(O)C(O)C(C)O (stereo not drawn) | 6.55
CC(=O)c1cccc(NC(=O)N(C)C2CCCCC2)c1 | -22.1
CCOC(=O)CC(=O)C(=O)NNC1=NCCCN1 | 0.45
COc1cc([C@@H]2OC(=O)C3C2C(=O)O[C@H]3c2ccc(O)c(OC)c2)ccc1O (stereo partly drawn) | 24.2
Cc1csc(C)[n+]1CC(=O)c1ccccc1 | -29.1
COC1/C=C/OC2(C)Oc3c(C)c(O)c4c(O)c(c5c(nc(-c6ccco6)n5-c5ccccc5)c4c3C2=O)NC(=O)/C(C)=C\C=C\C(C)C(O)C(C)C(O)C(C)C(OC(C)=O)C1C (stereo not drawn) | -22.7
COc1cc(C=O)ccc1OC(=O)Nc1cc(Cl)ccc1C | 8.85
CCOC([O-])=N/C(=N/[n+]1ccc(C)cc1)c1ccccc1 | -12.5
Cc1ccc(S(=O)(=O)N/N=C(\c2nc3ccc([N+](=O)[O-])cc3[nH]c2=O)C(O)c2ccccc2Cl)cc1 (stereo not drawn) | 23.8
O=[N+]([O-])C1(CO)COC2(OC1)c1ccccc1-c1ccccc12 | -0.25
O=C1c2ccccc2-c2nc(/C=C/c3ccccc3)cc3c2c1nc1ccccc13 | -0.25
Clc1nc(-c2ccccc2)nc2ccccc12 | -7.25
CCOc1cc(C)c2cccc(C)c2n1 | 13.8
Cc1ncc([N+](=O)[O-])n1CCNC(=O)CCCn1cnc([N+](=O)[O-])n1 | -38.9
Cc1cc(OC(=O)c2ccccc2)cc(C)c1OC(=O)c1ccccc1 | -6.7

— PubChem BioAssay (NCI)
